The values that follow come from PubChem BioAssay AID624300 (Southern Research Specialized Biocontainment Screening …, 2012).

About 360 (15%) of roughly 2,400 compounds were called active. The list is a sample of the results. Results with a measured potency or affinity are listed apart. A number with no mark means an inactive call.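 How the source made its calls: active means viability falls under 70% at one or more tested concentrations, taken as toxicity; inactive means viability stays over 70% at every dose.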

The assay can be described thus: HeLa cell cytotoxicity, dose response, cytotoxicity control for MgcRacGAP inhibitor project (AID 624300).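 Further: 100% = median of untreated control wells on the same plate.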 As to conditions: CellTiter-Glo luminescence, 24 h; series mostly up to 100 µM; viability: at the top concentration.
As for `O=C(N/N=C/c1ccc(O)cc1)c1csc2ccccc12`, the “viability” value was 93.1%.

In the case of `COc1cc(/C=N/NC(=O)CCc2n[nH]c(=O)[nH]c2=O)ccc1O`, the “viability” value is 104%. For `Clc1cc(Br)ccc1OCCOCCN1CCCC1`, the “viability” value is 95.9%. With `CN1CCN(CCOCCOc2ccc(Br)cc2Cl)CC1`, the “viability” value was 97%. Consider `CCCCn1c(=S)[nH]c2c(=O)n(C)c(=O)n(C)c21`, for which the “viability” value is 101%. For the compound `O=[N+]([O-])/C(C=Nc1ccccc1O)=C\Nc1ccccc1O`, the “viability” value is 99.3%.

Consider `CN(Cc1ccccc1)C(=O)C1CCCN(Cc2ccc(Cl)cc2)C1` (centres undefined), for which the “viability” value was 90.4%. As to `COc1cc(/C=N/NC(=O)c2ccccc2NS(=O)(=O)c2cccs2)ccc1O`, the “viability” value was 101%. Regarding `COC(=O)C1=C(C)N(Cc2ccco2)C(=O)C1`, the “viability” value was 99.1%. For `CCOc1cc(/C=C2\C(=O)N(Cc3ccco3)C(C)=C2C(=O)OC)ccc1O`, the “viability” value is 88.9%.

Consider `Oc1ccc(Br)cc1C=Nc1ccc2c3c(cccc13)CC2`, for which the “viability” value is 99.1%. Next, `C#CCOCCOCCOCCNc1nc(N2CCN(C(=O)C([C@@H](C)O)n3cc([C@@H](N)CCCCN)nn3)CC2)nc(N2CCN(C(=O)[C@H](CCCN=C(N)N)n3cc(C(N)[C@@H](C)CC)nn3)CC2)n1` (some centres undefined): 102%. To `CCC(CC)N1CCN(C(=O)c2cccc(Cl)c2)CC1` belongs 100%; to `COc1cc(/C(C)=N/N2CCN(c3ccccc3OC)CC2)ccc1O`, 98.8%. Consider `CN(C)C(=S)N=c1ssc(=S)n1Cc1cccnc1`, for which the “viability” value was 117%. Regarding `COc1cc(/C=N/n2c(-c3cc(C)[nH]n3)n[nH]c2=S)cc(OC)c1OC`, the “viability” value is 95.3%. To `O=c1oc(-c2ccc(O)c(O)c2)cc2cccc(O)c12` belongs 75.5%; to `COc1c(-c2ccc(O)c(O)c2)oc2cc(O)cc(O)c2c1=O`, 93.9%. Consider `CCOC(=O)c1[nH]c2ccccc2c1NC(=S)Nc1cc(C)ccc1C`, for which the “viability” value is 101%.

Consider `O=C(CN1CCN(c2ccc(O)cc2)CC1)Nc1ccccc1C(=O)NCCc1ccccc1`, for which the “viability” value is 103%.

Consider `S=c1[nH]nc(-c2ccco2)n1/N=C/c1ccc(Cl)cc1`, for which the “viability” value is 90.3%. Consider `COc1cc2c(cc1OC)C1(CCCC1)C(N)=C2C#N`, for which the “viability” value is 96.8%.

`Oc1cc(O)cc(-c2cc3ccc(O)cc3o2)c1`: the “viability” value was 109%. Take `COc1ccc(NC2CCCN(C(=O)C3=NNC(=O)CC3)C2)cc1` (centres undefined): the “viability” value was 100%. Turning to `N#Cc1ccccc1OCCCN1CCC(Cc2ccccc2)CC1`, the “viability” value is 83.8%. Take `Cc1nnc(N=c2ssnc2Cl)o1`: the “viability” value was 97.2%.

For `COc1cc(C(C)=NNC(=O)c2ccncc2)ccc1O`, the “viability” value was 95%. `CCCn1c(=O)c2ccccc2n2c(SCCNCCO)nnc12`: the “viability” value is 98.8%. With `Cc1ccc(NCc2ccccc2O)cc1C`, the “viability” value was 90.7%.

Take `O=C1OCC/C1=C\c1ccc(O)cc1`: the “viability” value is 100%. For the compound `COc1cc(/C=N/NC(=O)/C(=C/c2ccccc2)CCO)ccc1O`, the “viability” value is 96.7%. For the compound `CCN(CC)CCOC(=O)c1ccc(N/C=C(/C#N)c2nc(-c3ccc4c(c3)OCO4)cs2)cc1`, the “viability” value was 97%. As for `COc1ccc(-c2cc(C(=O)Nc3ccc(O)cc3)c3ccccc3n2)cc1OC`, the “viability” value was 85.8%.

Turning to `Cc1cc(NC(=O)c2sc3ccccc3c2O)no1`, the “viability” value was 97.1%. Turning to `COc1cccc(C(=O)N2CCN(C3CCN(Cc4ccccc4)CC3)CC2)c1OC`, the “viability” value is 102%. As to `CCN(CC)c1ccc(NC(=O)CN2CCN(c3ccccn3)CC2)cc1`, the “viability” value was 102%. `O=C(/C(=C/c1cccnc1)n1ccnc1)c1ccc(Cl)cc1Cl`: the “viability” value is 81.6%. As for `COc1cc(/C=N/NC(=S)NCCN2CCOCC2)ccc1O`, the “viability” value was 94.8%. Consider `O=C(N/N=C/c1ccc(O)cc1)NC12CC3CC(CC(C3)C1)C2`, for which the “viability” value was 100%. Next, `CCOc1cc(C=NNC(=O)CCCC(=O)NN=Cc2ccc(O)c(OCC)c2)ccc1O`: 104%. For `CCOc1cc(/C=N/NC(=O)c2cc(C3CC3)[nH]n2)ccc1O`, the “viability” value is 112%. Next, `COc1cc(/C=N/NC(=O)CC(=O)NC2CCCCC2)ccc1O`: 98.5%; `CCOc1cc(/C=N/NC(=O)C(OC)c2ccccc2)ccc1O` (centres undefined): 101%; `COc1cc(/C=N\NC(=O)C2CC3C=CC2C3)ccc1O` (centres undefined): 96.2%. To `CCOc1cc(/C=N/NC(=O)C2CCCC2)ccc1O` belongs 102%.

In the case of `CSc1nc(O)c(/C=C2\C=Nc3ccccc32)[nH]1`, the “viability” value is 90.4%.

As to `COc1ccc(NC2CCCN(C(=O)c3ccc(C)c(N4CCNC4=O)c3)C2)cc1` (centres undefined), the “viability” value is 98.6%. `CCOCCCNCC(=O)NCC1CCCCC1`: the “viability” value was 102%.

`COc1cc(NC(=O)COC(=O)/C=C/c2ccc(O)c(OC)c2)cc(OC)c1`: the “viability” value is 92.4%. As to `Nc1ccc(N2CCN(c3ccccc3)CC2)c(F)c1`, the “viability” value was 101%. With `O=C1CSC(=S)N1Nc1ccccc1`, the “viability” value was 100%. Next, `Nc1ccc(N=Nc2ccc(O)cc2)c(N)n1`: 81.5%; `Cc1ccc(N2C(S)=C(C#N)C(=O)NC23CCCCC3)cc1`: 96.6%; `Cc1cccc(-n2c(=O)c3ccccc3n3c(=S)[nH]nc23)c1C`: 104%. With `COc1ccc(OCC(O)CN2CCCC2)cc1` (centres undefined), the “viability” value was 102%. For the compound `OCCN1CCN(CC(O)COC(c2ccc(F)cc2)c2ccc(F)cc2)CC1` (centres undefined), the “viability” value is 101%. Consider `c1ccc(CNC23CC4CC(CC(C4)C2)C3)nc1`, for which the “viability” value is 100%. For `COc1ccc(S(=O)(=O)N2CCC(N3CCN(Cc4ccccc4)CC3)CC2)cc1`, the “viability” value is 98.1%. For `O=C(CSc1cn[nH]n1)Nc1cccc(C(=O)O)c1`, the “viability” value is 94.8%. `Cc1cc(C)c(OCCCCN(C)Cc2ccccc2)c(C)c1`: the “viability” value is 89.7%. For the compound `CN(CCOc1ccc(Cl)c(Cl)c1)Cc1ccccc1`, the “viability” value is 89.3%. In the case of `Cc1ccc(OCCCCNC(C)(C)C)c([N+](=O)[O-])c1`, the “viability” value was 95.7%. On to `Cc1ccc(-n2[nH]c(=O)c3cccnc32)cc1`, for which the “viability” value is 96.6%. On to `Nc1ccc(N2CCN(C(=O)c3cccs3)CC2)cc1`, for which the “viability” value was 103%. With `COc1cc(/C=C/C(=O)OCC(=O)NCCCc2ccccc2)ccc1O`, the “viability” value is 91.6%.

`COc1cc(/C=N/Nc2nc3ccccc3s2)ccc1O`: the “viability” value was 88.9%. In the case of `CC(=O)Nc1n[nH]c(=S)s1`, the “viability” value is 102%. To `O=C(N/N=C/c1sc2ccccc2c1O)c1cccc2ccccc12` belongs 88.4%. Next, `O=C(CNC(=O)c1ccc2c(c1)OCCO2)N/N=C/c1ccc(O)cc1O`: 109%; `CN(C)/C=C1/C=C(c2ccccc2)OC1=O`: 106%; `COc1cc(/C=N/N=C2/NC(=O)C(c3ccccc3)S2)ccc1O` (centres undefined): 92%. As for `O=C(CN1CCCCCC1)NN(Cc1ccccc1)c1ccccc1`, the “viability” value is 101%. To `S=C(NCCCN1CCOCC1)Nc1ccc(Nc2ccccc2)cc1` belongs 103%; to `COc1ccccc1CNc1ncc(-c2ccccc2)n1C`, 81.4%.

Regarding `COc1ccc(CNc2ncc(-c3ccc(Br)cc3)n2C)cc1OC`, the “viability” value is 93.4%.

On to `Cn1c(-c2ccccc2)cnc1NCc1ccc(-c2ccccc2)cc1`, for which the “viability” value is 86.2%. To `Clc1ccccc1CNCc1ccc2c(c1)OCO2` belongs 97.4%.

As to `Cc1ccc(CNc2ncc(-c3ccccc3)n2C)o1`, the “viability” value is 96.2%.

`COc1cc(CNc2ncc(-c3ccc(Br)cc3)n2C)cc(OC)c1O`: the “viability” value was 99.2%. Take `O=C1c2ccccc2C(=O)N1/N=C/c1ccc(O)c(O)c1`: the “viability” value was 98.4%.

Take `COc1ccc(C(=O)CCC(=O)Nc2cc(Cl)c(O)c(Cl)c2)cc1`: the “viability” value is 103%.

Turning to `N#CC1=C(N)NC(=S)C(C(N)=O)C1c1ccc([N+](=O)[O-])cc1` (centres undefined), the “viability” value is 101%. On to `Cc1ccc(COC(=O)Cc2coc3cc(O)ccc23)cc1`, for which the “viability” value is 109%.

For the compound `CCS(=O)(=O)c1cc([N+](=O)[O-])c(Sc2ccccc2N)s1`, the “viability” value is 97.9%. On to `CCOc1cc(/C=N/NC(=O)NN(C)c2ncc(C(F)(F)F)cc2Cl)ccc1O`, for which the “viability” value was 104%. In the case of `O=C(Cc1ccc(Cl)cc1)N/N=C/c1ccc(O)c(O)c1`, the “viability” value was 104%. Next, `O=c1c(O)c(-c2ccc(O)c(O)c2)oc2cc(O)ccc12`: 93.5%. As to `COC(=O)c1[nH]c2ccc(Cl)cc2c1NC(=O)Oc1ccccc1`, the “viability” value was 90.4%. Next, `Cc1cc(-c2n[nH]c(=S)n2/N=C/c2cccc(O)c2)n[nH]1`: 97.6%; `COc1ccc(NC2CCCN(C(=O)c3cccc(N4CCNC4=O)c3)C2)cc1` (centres undefined): 91.8%. `COc1ccc(Oc2c(-c3ccc(O)cc3O)n[nH]c2C)cc1`: the “viability” value is 97.1%. Next, `COc1cccc(Oc2cn[nH]c2-c2ccc(O)cc2O)c1`: 96.4%; `CC1=NN(C(N)=S)C(=O)C1N=Nc1ccc(O)cc1` (centres undefined): 89.7%; `O=C(O)c1ccc2c(c1)[C@@H]1C=CC[C@@H]1[C@H](c1ccccn1)N2`: 101%. As to `CCN(CC)c1ccc(NC(=O)CNCc2ccccc2Cl)c(C)c1`, the “viability” value was 89.4%. Take `COc1ccc(CNc2ncc(-c3ccccc3)n2C)c(OC)c1OC`: the “viability” value is 95.8%. Next, `COc1ccc(CNc2ncc(-c3ccc(F)cc3)n2C)cc1OC`: 96.8%.

On to `CCN1C(=O)c2ccc(C(=O)Nc3ccc(O)cc3C)cc2C1=O`, for which the “viability” value is 103%. Next, `CCn1nc(CC(C)C)cc1C(=O)N1CCCC(Nc2ccc(OC)cc2)C1` (centres undefined): 102%; `CC(C)NCC(=O)Nc1c2c(nc3ccccc13)CCC2`: 111%. For `CN1CCc2c1nc1ccccc1c2NC(=O)CN1CCCC1`, the “viability” value was 102%.

On to `Cc1sc2c3ccsc3ccc2[n+]1C`, for which the “viability” value is 96.4%. As for `CC(C)(C)N(Cc1ccc2c(c1)OCO2)C(=O)/C=C\S(=O)c1ccccc1` (centres undefined), the “viability” value is 99.4% [at 25 µM]. For `COc1ccc(C2NC(=O)C(C#N)=C(S)N2c2cccc(C)c2)cc1OC` (centres undefined), the “viability” value is 95.3%.

Turning to `CN(C)CCO/N=C(\c1ccc(Br)cc1)c1cccnc1`, the “viability” value is 94.7%.

For `COC(=O)c1ccc(NCc2c(O)ccc(O)c2Br)cc1Cl`, the “viability” value was 93.9%. As to `COC(=O)c1ccc(C(=O)OCCCc2nc3ccc(N)cc3[nH]2)cc1`, the “viability” value was 107%. For `CCOC(=O)c1[nH]c2ccccc2c1NC(=S)Nc1cccc(C)c1C`, the “viability” value was 91.2%. Next, `Cc1ccc(-c2n[nH]c(=S)n2/N=C/c2ccc(C(=O)O)cc2)cc1`: 94.9%; `COc1ccc2cc(OCC(=O)NNC(=O)Nc3ccc(F)cc3)ccc2c1`: 105%; `Oc1ccc(CCc2ccccn2)cc1`: 108%. In the case of `CC(=O)NC(Cc1ccccc1)C(=O)Oc1ccc2ccccc2c1` (centres undefined), the “viability” value was 88.7%. To `CN1C(=O)/C(=C/C=C2/CCCN2C)N(C)C1=S` belongs 99.4%; to `Oc1ccc(Nc2ncnc3ccccc23)cc1`, 97.4%; to `Cc1nc(Nc2ccc(O)cc2)c2c3c(sc2n1)CCCC3`, 90.5%. To `Cc1cccc(Nc2c(-c3ccc(O)cc3)nc3ncccn23)c1` belongs 97.8%. On to `COc1ccc(/C=N/N2CCN(C)CC2)cc1O`, for which the “viability” value is 110%.

On to `CC1=NOC(=O)/C1=C\c1ccc(-c2ccc(Cl)c(C(=O)O)c2)o1`, for which the “viability” value is 104%. Next, `O=c1nc2s/c(=C\c3ccc(-c4ccccc4[N+](=O)[O-])o3)c(=O)n2nc1-c1ccccc1`: 105%.
